Measurements reported in ChEMBL document CHEMBL4513216, “Probing the Open Global Health Chemical Diversity Library for Multistage-Active Starting Points for Next-Generation Antimalarials” (ACS Infect Dis, 2020).
Out of some 69,000 compounds screened, about 8,600 (12%) showed an effect of 50% or more. The sample holds strong results, similar compounds and a random draw of the others, so the mix is not that of the screen.

Test system: Plasmodium berghei
Assay: Screen against P. berghei liver stage (PbLuc), transformed with Luciferase, at 10uM
Type: functional, HepG2
Details: tested at 10 uM

Structure (SMILES)	INHIBITION [%]
OCc1cn(Cc2cccc(C(F)(F)F)c2)nn1	-5.1
COCCN1CCc2c(cnc(-c3ccccc3)c2C(=O)O)C1	36.4
Cc1nn(C)c(N(C)C)c1CNCCC(=O)NC1CCCC1	64.8
Oc1cccc(CN2C[C@@H]3CC[C@H]2CN(Cc2ccc(F)cc2)C3)c1	39.5
CC(C)(NCC(=O)NC(=O)NC1CC1)c1ccc2c(c1)OCO2	43.3
COc1ccc(-n2cnnc2SCC(=O)NC(C)C)cn1	64.5
COc1ccc(CCNC(=O)N2CCN(C)[C@@H]3CS(=O)(=O)C[C@@H]32)cc1	31.9
CC(C)CN1CC(O)CN(S(=O)(=O)c2ccccc2)CC1=O (stereo not given)	10.1
Cc1cc(C)cc(OCC(=O)NC2CCN(S(C)(=O)=O)CC2)c1	33
CC(C)N1CCc2c(C(=O)N3CCOCC3)nn(C)c2C1	42.1
Cc1nc(C)n(CC2CCCN2CC(=O)NCCc2ccccc2)n1 (stereo not given)	9.54
c1ccc(COC[C@@H]2CCC[C@@]23CNCCO3)nc1	72
COc1ccccc1C1CCN(c2ccc3cc[nH]c3n2)CC1	88.2
CCCN1CCc2nc(SCc3ccccc3)[nH]c(=O)c2C1	17.7
Cc1nc(CN2CCCN(C(=O)c3cnccn3)CC2)cs1	-16.4
CS(=O)(=O)CCN1C[C@H](NC(=O)c2cnc(O)cn2)[C@@H](C2CC2)C1	-3.43
Cn1ccc(C(=O)N2CCC(Cc3cnc4[nH]ccc4c3)C2)n1 (stereo not given)	-77.5
CCOCC(O)CN1CCN(C(=O)C2CCCC2)CC1 (stereo not given)	-19.4
CCN1C(=O)CCC12CCCN(Cc1ccc(F)cc1)CC2 (stereo not given)	-24.5
COCCn1cncc1CN1CCCC(C)(c2ccccc2)C1 (stereo not given)	30.1
CN1C(=O)C2(CC(=O)Nc3c2cnn3C(C)(C)C)c2c(Cl)cccc21 (stereo not given)	5.58
NCCn1cc(C(=O)NCc2ccccc2Cn2cccn2)nn1	29.4
COc1cc(CNC(=O)c2c(C)noc2C)ccn1	32.15
COCCN1CCC2(CC1)CC(N1CCOCC1)c1ccc(C)cc12 (stereo not given)	48.4

Structure (SMILES)	INHIBITION [%]
Cc1noc(C)c1C(=O)N1CCCN(Cc2nccn2C(C)C)CC1	4.1
O=C(O)c1ccccc1-c1ccc(CN2CCC(CO)CC2)cn1	9.98
Cc1ccc(CS(=O)(=O)N2CC[C@H]3[C@H]2CC(=O)N3C)cc1	15.4
CCN1CCC[C@@H]1CNC(=O)c1cc(COc2ccccc2)[nH]n1	33.4
Cn1ncc2c(=O)[nH]c(CN3CCc4sccc4C3)nc21	13.3
CC1CCN(C(=O)c2cnn3c(-c4ccco4)ccnc23)CC1	-82.6
CC(=O)N1Cc2ccccc2CC1C(=O)Nc1ccc(C)cn1 (stereo not given)	32.7
COc1ncc(CN2CCCC(c3[nH]ncc3S(C)(=O)=O)C2)cn1 (stereo not given)	7.05
CCN(C)c1ccc(CNS(=O)(=O)C2CCOCC2)cc1F	50.1
C=C(C)CSc1nnc(CCNC(=O)OC(C)(C)C)o1	-0.532
CNC(=O)CN(C(=O)c1cc(C(C)C)no1)c1cccc(F)c1	-10.5
O=C(c1cscn1)N1CCO[C@H]2[C@@H](Oc3ccccn3)CC[C@@H]21	63.8
COCCSCC(=O)NC1(c2cccc(Br)c2)CC1	54.4
COc1ccccc1C(=O)N(C)Cc1nnc2ccccn12	-81.1
CCN(CC)C(=O)[C@@H]1C[C@@H](N)CN1c1nc(N(C)C)nc(C)c1C	62.6
O=C(O)c1ccccc1-c1cnc(Cn2c(=O)cc[nH]c2=O)s1	22
CN(C)C1COC2(CCN(S(=O)(=O)c3ccc(F)cc3)CC2)C1 (stereo not given)	57.5
CN(C)CC(=O)N1CCc2ncnc(-c3ccoc3)c2CC1	23.1
Cn1cc(-c2nnn3c2COC(CNCc2ccccn2)C3)cn1 (stereo not given)	46.3
O=C(CCn1cccn1)NCCOc1ncc(Cl)cc1Cl	53.3
O=C(Cc1cccs1)N1CCC(O)(CN2CCc3ccccc3C2)C1 (stereo not given)	38.2
Cc1ccc(CNS(=O)(=O)C=c2[nH]c(=O)n3cccc3c2=O)cc1	0
Cc1nccn1-c1cncc(C2CCCN2Cc2cccnc2)n1 (stereo not given)	-22.6
COCC(=O)N1CC[C@@H]2O[C@H](COCc3ccncc3)CC[C@@H]21	33.5

Structure (SMILES)	INHIBITION [%]
Cc1nn(C)c(N(C)C)c1CNCc1cccnc1N(C)C	-17.4
Cc1cnn(CC2CN(Cc3nc(-c4cccnc4)no3)CCO2)c1 (stereo not given)	-4.94
CN(CCc1ccccn1)C(=O)CCC1CCCN(c2cnccn2)C1 (stereo not given)	27.6
CC(C(=O)NC(N)=O)N1CCN(c2ccc(C#N)cc2F)CC1 (stereo not given)	-45
CC(=O)c1c(C)nn(S(=O)(=O)c2ccccc2)c1C	49.3
O[C@@H]1CC(CNCC2CCCC2)(COc2cccnc2)C[C@@H]1O (stereo not given in full)	-23.9
CN1CCC(CCc2ccnc(NC(=O)c3ccccn3)c2)CC1	67.45
Cc1nnc(Nc2cccc(C3CCN(Cc4ncc[nH]4)CC3)n2)s1	-12.9
Cn1cnnc1CN1CCC2(CCCN(C3CCCC3)C2=O)C1 (stereo not given)	-15.6
CCNC(=O)[C@@H]1C[C@@H](N)CN1C(=O)Cc1cc(C)ccc1C	11.2
O=C(CSc1ccc2c(c1)OCCO2)NS(=O)(=O)c1ccccc1F	68.2
COc1c(C(=O)NCc2cccnc2)nnn1Cc1ccccc1	2.69
Cc1cc(C)c2nc(CN3CCC(CN)CC3)cc(O)c2c1	34.9
CN(Cc1cn2ccccc2n1)C1CCCN(c2cccnn2)C1 (stereo not given)	16.7
CC(C)Nc1ncnc2c1CCN(Cc1nccn1C)CC2	24.9
CCC[C@H]1CN(S(=O)(=O)N(C)Cc2ccccc2)C[C@@H]1N	77.5
CN(C)CCNC(=O)c1ccccc1NC(=O)c1cc(Cl)ccc1Cl	44.4
CO[C@@H]1CCN(S(=O)(=O)N(C)C)[C@@H]2CN(Cc3cccnc3)C[C@@H]21	36.2
CCc1ncc(CN2CCC(CCc3ccccc3)CC2)cn1	37.8
Cc1oc(C(C)C)cc1C(=O)N1C[C@@H]2CC[C@H]1CN(C(=O)N(C)C)C2	-14.3
CCN(CC)CCNC(=O)CCc1c(C)nn(-c2ccc(Cl)cc2)c1C	63.9
CC(C)C(C)N(Cc1ccccn1)Cc1ccco1 (stereo not given)	16.3
